Drawing on PubChem BioAssay AID588819 (The Scripps Research Institute Molecular Screening Center, 2011), this text covers activation for 111 compounds.

In all, about 360,000 compounds went through this assay and about 320 (0.089%) were called active. Shown is part of a subset that was picked to be rich in actives. Values without a mark were called inactive. No stated cut-off is given here; in the data, active means activation above about 19% (passing the limit was not always enough); inactive means the rest.

Sequence of Muscarinic acetylcholine receptor M1 (Homo sapiens) (P11229 whole entry, looked up): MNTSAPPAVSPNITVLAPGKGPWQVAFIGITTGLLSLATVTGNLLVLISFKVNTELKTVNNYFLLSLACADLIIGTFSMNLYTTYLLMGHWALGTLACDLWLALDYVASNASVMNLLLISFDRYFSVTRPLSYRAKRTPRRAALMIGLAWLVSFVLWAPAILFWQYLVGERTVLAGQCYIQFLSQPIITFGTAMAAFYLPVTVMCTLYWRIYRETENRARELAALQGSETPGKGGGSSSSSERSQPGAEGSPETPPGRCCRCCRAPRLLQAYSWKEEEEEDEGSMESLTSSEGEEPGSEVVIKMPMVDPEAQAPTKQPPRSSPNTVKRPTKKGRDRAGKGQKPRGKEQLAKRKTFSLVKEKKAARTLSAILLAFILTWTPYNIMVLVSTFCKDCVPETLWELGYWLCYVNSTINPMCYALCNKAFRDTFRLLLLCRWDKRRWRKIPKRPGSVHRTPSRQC

The test addresses Muscarinic acetylcholine receptor M1 (Homo sapiens) (UniProt P11229). The test can be described thus: human M1 muscarinic receptor positive allosteric modulators, primary screen, CHO-K1 cells, Fluo-8 calcium fluorescence, 1536-well (AID 588819). As to conditions: CHO-K1 hM1, Fluo-8 calcium fluorescence, ACh EC20; at 3 µM; hits give high values; 0% = ACh EC20, 100% = maximal ACh.
Turning to `CCCn1nc(C(=O)OCc2nc(N)nc(Nc3ccccc3C)n2)c2ccccc2c1=O`, the activation was 11.4%.
The figure for `CNC(=O)c1nnc(Cc2ccc(Cl)cc2)o1` is 5.02%; for `Cc1cccc(Nc2ccccc2C(=O)NCc2ccco2)c1C` it is -3.33%; for `Cc1ccc(S(=O)(=O)N(CCc2ccccc2)c2ccc3c(c2)C2CC3CCN2C(=O)OCc2ccccc2)cc1` (stereo unspecified) it is 10.4%.
In the case of `COc1ccc(C(=O)Nc2ccccc2C(=O)NCc2ccco2)cc1`, the activation was 30.1% (active).
The figure for `COc1cccc(Cn2cnc3c([N+](=O)[O-])c(C)c(C)cc32)c1` is -0.11%; for `CCOC(=O)C1CCN(C(=O)c2oc3ccc(S(=O)(=O)N4CCCCCC4)cc3c2C)CC1` it is 1.16%; for `O=C(c1ccco1)N1CCN(C(=O)C2CC(c3ccc(F)cc3)=NO2)CC1` (stereo unspecified) it is 25.8% (active).
In the case of `CC(OC(=O)c1ccccc1OCc1ccc(Cl)cc1)C(N)=O` (stereo unspecified) it was -0.86%; in that of `Cc1ccc(CN2CCN(c3ccccc3Cl)CC2)o1`, 5.74%; in that of `O=C(NCc1ccc(Cl)cc1)c1cc(=O)nc2sc(-c3ccccc3)nn12`, -4.02%.
In the case of `CCOc1ccc(S(=O)(=O)N2CCN(C(=O)c3oc4ccccc4c3C)CC2)cc1` it was 24.4% (active); in that of `CC(C)N1CCC(N2CCN(Cc3cccnc3)CC2CCO)CC1` (stereo unspecified), 7.42%.
Turning to `CCc1ccc(NC(=O)CC2C(=O)NCCN2C(=S)Nc2ccccc2)cc1` (stereo unspecified), the activation is 7.43%.
In the case of `CC(=O)N/C(=C/c1ccc(OC(F)F)cc1)C(=O)O` it was 6.97%; in that of `O=C(NCC(O)c1nc2ccccc2[nH]1)c1ccc(Br)cc1` (stereo unspecified), -1%; in that of `COc1ccccc1C(=O)Nc1nc2nc(-c3ccccc3)cc(=O)n2[nH]1`, 10.9%.
The figure for `CCOc1ccc(-n2c(N)c(C(=O)NCC3CCCO3)sc2=S)cc1` (stereo unspecified) is 1.21%; for `O=c1[nH]c2ccc(S(=O)(=O)N3CCCC3)cc2[nH]1` it is 2.57%; for `Nc1ncnc2c1ncn2[C@@H]1O[C@H](CNC(=O)[C@H](N)Cc2cccnc2)[C@@H](O)[C@H]1O` it is 2.46%.
In the case of `COCC(=O)Nc1cc(C(=O)OC)cc(C(=O)OC)c1` it was 7.56%; in that of `OC(c1nc2ccc(F)cc2[nH]1)C(O)c1nc2ccc(F)cc2[nH]1` (stereo unspecified), 3.09%; in that of `COCCNC(=S)N(CCc1c(C)[nH]c2ccc(C)cc12)Cc1cccnc1`, 9.1%.
As to `CC(C)c1nc2ccc(C(=O)O)cc2[nH]1`, the activation was 31.2% (active).
Take `COc1ccccc1NC(=O)C1CCCN1S(=O)(=O)c1ccc(Cl)cc1` (stereo unspecified): the activation is 28.2% (active).
For `CCN(CC)CCn1c(=S)[nH]c2ncccc2c1=O`, the activation was 1.96%.
The figure for `O=C(Nc1ccc(S(=O)(=O)Nc2ncccn2)cc1)c1cncc(Br)c1` is 0.19%; for `Cc1ccc(S(=O)(=O)N2C3C=CC(C3)C2C(=O)O)cc1` (stereo unspecified) it is 1.95%.
In the case of `CCCC(C)NC(=O)C1CCN(C(=O)C2CC(=O)N(c3ccc(C)cc3)C2)CC1` (stereo unspecified) it was 14.6%; in that of `CCC1(CC)C(=O)C2=C3C1[C@H](C(=O)OC)C=C(C(=O)OC)C[C@H]3[C@H]1C(=O)N(Cc3ccccc3)C(=O)[C@H]1[C@H]2C` (stereo partly specified), -6.86%.
In the case of `CN(C)/C=C/c1c(C#N)c(=O)ncn1Cc1ccccc1` it was -0.11%; in that of `Cc1c(Cl)cnc(NC(=O)COC(=O)C2CCCC2)c1Cl`, 4.9%; in that of `CCN(CC)C(=O)CSc1ncnc2c1cnn2-c1ccccc1`, 1.79%.
As for `CS(=O)(=O)N(CC(=O)NC1CCCC1)Cc1ccc(F)cc1`, the activation was 0.34%.
Take `COC(=O)CC(=O)N1CCN(c2ccc(Cl)c(Cl)c2)CC1`: the activation is -9.1%.
As for `Cc1ccc(-c2cc(C(=O)N/N=C/C=C/c3ccco3)c3ccccc3n2)cc1C`, the activation is 21.5% (active).
In the case of `Cc1ccc(C(O)P(=O)(OC(C)C)c2ccc(N(C)C)cc2)cc1` (stereo unspecified) it was 9.51%.
Consider `CCn1c(SC(C)C(=O)Nc2ccc(N3CCOCC3)cc2)nnc1-c1ccco1` (stereo unspecified), for which the activation is 5.42%.
In the case of `CC(C)(C)NC(=O)Cn1c(SCC(=O)Nc2nccs2)nc2ccccc21` it was 2.24%; in that of `Cc1cccc(N2CC(C)Cn3c2nc2c3c(=O)n(CC(=O)OCc3ccccc3)c(=O)n2C)c1` (stereo unspecified), 6.13%.
In the case of `O=C(O)C1CCN(S(=O)(=O)N2CCOCC2)CC1` it was 29.8% (active).
In the case of `O=C(C1CCN(C2CCN(Cc3ccc4cc(F)ccc4n3)CC2)CC1)N1CCCC1` it was 8.71%; in that of `COc1ccc(CCNC(=O)C2CCCN(Cc3nc(-c4cccc(Cl)c4)oc3C)C2)cc1OC` (stereo unspecified), 4.43%.
In the case of `CC(=NNC(=O)c1ccncc1)c1ccc(Cl)c(Cl)c1`, the activation was -2.62%.
The figure for `O=C(NNS(=O)(=O)c1c(F)cc(F)c(Cl)c1F)C12CC3CC(CC(C3)C1)C2` is -10.7%; for `Oc1cccc(CCc2ccccn2)c1` it is 4.71%; for `CCOC(=O)N1CCN(c2c(NCCCN3CCCC(C)C3)c(=O)c2=O)CC1` (stereo unspecified) it is 5.95%.
For `Cn1c(SCC(=O)N2CCCCC2)nc2c(c1=O)SCC2`, the activation is -5.48%.
The figure for `COc1ccc(NS(=O)(=O)c2ccc(NC(=O)c3ccc(N(C)S(C)(=O)=O)cc3)cc2)cc1` is 8.88%.
On to `CCCC(=O)Nc1nnc(-c2ccccc2)o1`, for which the activation is 28.9% (active).
Consider `COc1ccc(NC(=O)c2cnc(NS(=O)(=O)c3ccccc3)nc2)cc1`, for which the activation is 29.7% (active).
The figure for `COC(=O)c1ccc(C(=O)Nc2cc(Cl)ccc2Cl)cc1NC(=O)c1ccccc1C` is 7.99%; for `O=C(c1cncc(Br)c1)N1CCN(c2ccc([N+](=O)[O-])cc2)CC1` it is -20%.
The figure for `CC(NC(=O)C(C)(C)C)C(c1cccs1)N1CCN(Cc2ccccc2)CC1` (stereo unspecified) is -8.56%; for `Cc1ccnc2nc(C(=O)Nc3nnc(-c4ccccc4)o3)nn12` it is 3.22%.
With `CCOc1cc(C(=O)Nc2ccc(S(=O)(=O)Nc3cnc4ccccc4n3)cc2)cc(OCC)c1OCC`, the activation is 7.77%.
The figure for `C=Cn1c(C(=O)O)ccc1-c1ccc(OC)cc1` is -16.6%; for `O=C(NCc1csc(-c2cccs2)n1)C1CC1` it is 9.22%.
The figure for `Cc1ccc(NC(=O)CSc2nn3c(=O)c(C)nnc3s2)cc1Cl` is 10.6%; for `COCCNC(=O)NC(=O)COC(=O)C1(c2ccc(Cl)cc2)CC1` it is -0.78%.
For the compound `O=C1Nc2ccc(Br)cc2/C1=N/N=C/C1=C(N2CCOCC2)C(=C\c2ccccc2)/CC1`, the activation was 19.2% (active).
In the case of `COC(=O)c1ccc2nc(-c3ccc(OC)c(OC)c3)c(Cc3ccccc3)n2c1` it was 2.75%; in that of `COC(=O)c1ccc2ccccc2c1OC1OC(CO)C(O)C(O)C1NC(C)=O` (stereo unspecified), 9.3%.
In the case of `CCOCCOC(=O)C1=C(C)NC(=O)NC1c1ccc2c(c1)OCO2` (stereo unspecified) it was 6.2%; in that of `CCN(C(=O)COC(=O)/C=C/c1nc2ccccc2s1)C1CCS(=O)(=O)C1` (stereo unspecified), -0.52%; in that of `COc1ccc(CNC(=O)C2CCN(S(=O)(=O)N3CCOCC3)CC2)cc1`, 5.85%.
In the case of `CCCSC(=S)NC1CCS(=O)(=O)C1` (stereo unspecified) it was 0.86%; in that of `CCOC(=O)C1(Cc2cccc(OC)c2)CCCN(S(=O)(=O)c2cccnc2)C1` (stereo unspecified), 6.27%; in that of `COc1ccccc1N(CCOc1ccccc1)S(=O)(=O)c1ccccc1`, 0.89%.
Regarding `Cc1ccc(NC(=O)Cn2cccc2C2=NC(c3ccccc3)CO2)c(C)c1` (stereo unspecified), the activation was 6.3%.
The figure for `CCOP(=O)(OCC)C(Nc1ccc([N+](=O)[O-])cc1)c1ccc(Cl)cc1` (stereo unspecified) is -2.85%.
The figure for `COCCCNC(=O)C1CC(=O)N(c2ccc(C)cc2)C1` (stereo unspecified) is 1.45%.
Regarding `CC(C)CCn1cnc2c1c(=O)n(CC(=O)NC(N)=O)c(=O)n2Cc1ccccc1`, the activation was 30.3% (active).
The figure for `CCN(CC(=O)Nc1ccc(OC)cc1)C(=O)c1ccc(Cl)c(S(=O)(=O)N2CCCC2)c1` is 9.99%.
The figure for `COC(=O)c1ccc2nc(-c3ccc(Cl)cc3)c(Cc3cccc(F)c3)n2c1` is -0.44%.
In the case of `Cc1ccc(-n2c(CNc3ccc(F)cc3)nnc2SCC(=O)N2CCOCC2)cc1` it was 7.13%.
As to `COc1ccc(-n2nc3c(c2NC(=O)c2ccc(N4C(=O)CCC4=O)cc2)CSC3)cc1`, the activation is 1.99%.
The figure for `CSCCC(NC(=O)c1ccco1)C(=O)Nc1cc(C)ccn1` (stereo unspecified) is 3.47%; for `COc1ccc(C)cc1NC(=O)CN(C)S(=O)(=O)c1ccc2c(c1)n(C)c(=O)c(=O)n2C` it is 11.7%; for `CN=C1SC(C(=O)O)CC(=O)N1C` (stereo unspecified) it is 7.37%.
In the case of `COc1cc(C(=O)N(C)Cc2cccc(OC)c2OC)ccc1OCC(=O)Nc1cccc(C(F)(F)F)c1` it was -5.88%; in that of `O=C(Cc1ccc(NC(=O)C2CCCN(C(=O)C3CCCCC3)C2)cc1)Nc1cccc(C(=O)N2CCCCC2)c1` (stereo unspecified), 3.87%.
In the case of `Cc1ccc(N2CC(C(=O)Nc3cc(Cl)ccc3-n3cncn3)CC2=O)cc1` (stereo unspecified) it was 8.82%; in that of `COc1ccc(CNC(=O)COC(=O)CCS(=O)(=O)c2ccc(C)cc2)cc1OC`, 4.46%.
In the case of `CCn1c(O)c(N=NC2=NC(=O)CS2)c2cc(C)ccc21`, the activation is -1.89%.
For the compound `COc1ccccc1C(=O)NCC(=O)OCC(=O)Nc1nnc(-c2ccccc2)o1`, the activation is 7.11%.
In the case of `CCC(C)[C@H](NC(=O)N1CCn2c1nc1ccccc12)C(=O)NCc1ccc(OC)cc1` (stereo partly specified) it was 0.16%; in that of `O=C(Cc1ccccc1)NCC1OCCc2ccccc21` (stereo unspecified), -5.39%.
For the compound `CCC(C)NCCOCCOc1ccc(Br)cc1C` (stereo unspecified), the activation is -26.7%.
The figure for `CCOC(=O)N1CCN(C(=O)C2CC(c3ccc(F)cc3)=NO2)CC1` (stereo unspecified) is -1.27%; for `O=C(CCc1ccccc1)Nc1ccnn1C1CCN(Cc2ccc(OCCO)cc2)CC1` it is -2.48%; for `CCc1cccc(C)c1NS(=O)(=O)c1c(C)nc2sccn2c1=O` it is 4.98%.
In the case of `Cc1cc(C)cc(N(CC(=O)NC2CCCC2)C(=O)CCC(=O)Nc2nccs2)c1` it was 1.06%; in that of `CCOCc1nnc(NC(=O)CSc2ccc(C)cc2)s1`, 3.8%.
In the case of `CC1CCN(c2ccc([N+](=O)[O-])c(SCCO)c2)CC1` it was 2.03%.
For the compound `CC1CC(=O)Nc2ccccc2N1C(=O)COc1ccc2cc(Br)ccc2c1` (stereo unspecified), the activation is 12.5%.
Regarding `Cc1nn(Cc2ccccc2)c(C)c1C(=O)NCCCN1CCCC1=O`, the activation is 3.09%.
In the case of `Cc1ccc(S(=O)(=O)N2CCOCC2)cc1NC(=O)CSc1nnc(N)s1`, the activation was 3.59%.
In the case of `CC(Sc1ncnc2c1cnn2-c1ccccc1)C(=O)Nc1ccc(N2CCOCC2)cc1` (stereo unspecified) it was 25.3% (active).
In the case of `CC(=O)c1cccc(NC(=O)C2CCCN2S(=O)(=O)c2cccc3nsnc23)c1` (stereo unspecified) it was -0.71%.
Take `COc1ccc([N+](=O)[O-])cc1N(CC(O)Cn1nnc2ccccc21)S(=O)(=O)c1ccc(C)cc1` (stereo unspecified): the activation was 21.8%.
In the case of `CN1/C(=C\C=C2\N=C(c3ccc(F)cc3)OC2=O)C(C)(C)c2ccccc21` it was -5.26%; in that of `CCCCNCc1ccc(SC)cc1`, 25.2% (active); in that of `O=c1c2c(ncn1Cc1ccccc1)nc1n2CCC1`, 7.79%.
The figure for `ONC(=Nc1ccccc1)c1ccccc1Cl` is 2.82%.
The figure for `CCc1c(C)nc2ncnn2c1N1CCC(C(=O)NCc2ccc3c(c2)OCO3)CC1` is 5.91%.
For `CC(Sc1nnc2c(n1)C1CCC2(C)C1(C)C)C(=O)Nc1ccccc1` (stereo unspecified), the activation was 11.8%.
The figure for `CC(C)Cn1cnc2c1c(=O)n(CC(=O)NN)c(=O)n2Cc1ccccc1` is 4.53%; for `O=C(O)CN1C(=O)CC(Cc2ccccc2)C1=O` (stereo unspecified) it is 11.7%.
The figure for `C/C(=N/NC(=O)c1ccncc1)c1ccc2c(c1)OCO2` is 6.79%; for `CCCC1NC(=O)NC(C)=C1C(=O)OCC` (stereo unspecified) it is 3.33%.
